A selection: hits, their analogues and other compounds. The true share with any hit is near 4.2%.
PLK1 PBD inh = blocks phosphopeptide binding to human PLK1 polo-box domain | AID 720504 | Potency, µM, inactives show max response, negative = inhibition, usual class: inhibitors | 2.8% of 360,000 active | Plk1 PBD binding of FITC phosphopeptide, fluorescence polarization; further: series mostly up to about 57 µM; nearly all actives have a fitted effect of over 65% in size
VDR inh = vitamin D3 receptor (human) inhibition | VDR-SRC2-3 peptide fluorescence polarization, 2 h | Potency, µM, without a hit: max response, negative = inhibition, usual class: inhibitors | 0.93% of 400,000 active | AID 504847
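The screen uses fluorescence polarization to detect compounds that interfere with recruitment of the SRC2-3 coactivator peptide to VDR; plates are read after 2 h at room temperature.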
12-LOX inh = blocks human arachidonate 12S-lipoxygenase; P18054; purified 12hLO, xylenol orange hydroperoxide absorbance; Potency, µM (top dose mostly 108 µM), inactives show top-dose activity change, negative = inhibition, usual class: inhibitors; 1.1% of 580,000 active; AID 1671190
Target sequence (P18054 whole entry, looked up): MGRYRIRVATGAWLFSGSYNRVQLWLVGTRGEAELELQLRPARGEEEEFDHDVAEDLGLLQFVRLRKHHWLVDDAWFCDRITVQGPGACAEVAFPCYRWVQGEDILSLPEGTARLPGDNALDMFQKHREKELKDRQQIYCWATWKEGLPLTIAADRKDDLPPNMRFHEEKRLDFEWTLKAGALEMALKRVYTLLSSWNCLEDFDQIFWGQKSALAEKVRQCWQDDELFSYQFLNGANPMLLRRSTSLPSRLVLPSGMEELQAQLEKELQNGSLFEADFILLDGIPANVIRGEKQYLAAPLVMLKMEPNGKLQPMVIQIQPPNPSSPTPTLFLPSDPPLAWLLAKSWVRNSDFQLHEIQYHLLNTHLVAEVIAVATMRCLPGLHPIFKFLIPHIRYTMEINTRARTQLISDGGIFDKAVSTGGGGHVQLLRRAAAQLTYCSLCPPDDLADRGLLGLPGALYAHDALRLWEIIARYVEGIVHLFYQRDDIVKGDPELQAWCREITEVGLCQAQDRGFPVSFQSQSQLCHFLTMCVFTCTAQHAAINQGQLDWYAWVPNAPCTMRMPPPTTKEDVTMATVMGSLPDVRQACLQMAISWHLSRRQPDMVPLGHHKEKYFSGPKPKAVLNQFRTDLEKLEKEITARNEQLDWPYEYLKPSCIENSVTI
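Purified human 12hLO at 150 nM in 25 mM Hepes, 0.01% Triton X-100, pH 7.0, preincubated 15 min at room temperature with compound. Reaction started with 40 uM arachidonic acid, 30 min at room temperature. Hydroperoxide measured by Fe-xylenol orange, 573/405 nm absorbance ratio.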
Sfp inh = blocks B. subtilis Sfp PPTase activity; Q9F4F7; Biochemical Sfp PPTase activity, qHTS; Potency, µM, for the others: largest response in the series, negative = inhibition, actives largely listed as inhibitors; AID 1490; 3.5% of 310,000 active;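 further: the enzyme is Sfp with the accession as filed and its product quenches rhodamine fluorescence; 0% = enzyme reaction without inhibitor and -100% = no enzyme wells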
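Buffer: 50 mM Hepes-Na pH 7.6, 10 mM MgCl2, 0.01% Nonidet P-40, 0.01% BSA. Enzyme 15 nM, pre-exposed to compound 15 min; substrates then added and fluorescence change tracked over 30 min.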
TbPYK inh = confirmation of Trypanosoma brucei pyruvate kinase inhibitors; shares compounds with PLK1 PBD inh; recombinant TbPYK, Kinase-Glo ATP luminescence; Potency, µM (series often up to 76.9 µM), for inactives: at the top dose activity change, negative = inhibition, hits mostly inhibitors; 67% of 890 active; further: nearly all actives have a fitted effect of over 70% in size
TbPYK orthogonal = TbPYK inhibition, orthogonal confirmation | shares compounds with PLK1 PBD inh | recombinant TbPYK, ADP-Glo luminescence, 60 min | Potency, µM (series often up to 76.9 µM), without a hit: top-dose activity change, negative = inhibition, usual class: inhibitors | 62% of 890 active | AID 720584; further: nearly all actives have a fitted effect of over 75% in size
Starred values were filed as active, the others as inactive; ? = inconclusive; nt = no result shown; ! = not active in a repeat. The call rests on the fitted dose curve; in most records, active means well fitted curve in the direction sought with a large enough effect; inconclusive means small, poorly fitted or top-dose-only effect, or another doubt; inactive means no such curve, though single readings can be large; an effect the other way counts as inactive or inconclusive. Unless noted, on the % scale 0 is the no-effect control and ±100 the full control effect; potency means the concentration at half of the fitted maximal effect.

SMILES | PLK1 PBD inh | VDR inh | 12-LOX inh | Sfp inh | TbPYK inh | TbPYK orthogonal
COc1ccc(CCNC(=O)C2CCN(S(=O)(=O)c3ccc(OC)cc3)CC2)cc1 | 0% | 11% | -10% | 16% | nt | nt
COc1ccc(-c2c(C)oc3cc(OC(=O)C(C)(C)C)ccc3c2=O)cc1 | nt | nt | -7% | nt | nt | nt
COc1ccc(S(=O)(=O)N2CCOCC2)cc1C(=O)Nc1cccc(C(=O)NC2CC2)c1 | -3% | nt | 1% | nt | nt | nt
CSc1nsc(SC)c1NC(=O)N1CCCC1 | -9% | -19% | -19% | -30% | ? | 32µM*
C#CCOCCOCCOCCNc1nc(N2CCN(C(=O)Cn3cc(CC(C)O)nn3)CC2)nc(N2CCN(C(=O)[C@H]([C@@H](C)O)n3cc(CCCCN)nn3)CC2)n1 (stereo not given in full) | -1% | -20% | -16% | nt | nt | nt
CCOC1=CC2=C(C(=O)C(Cl)=CC2=O)[C@@H]2CN(S(=O)(=O)c3ccc(C)cc3)[C@@H](c3ccccc3)[C@H]12 | 6.7µM* | nt | 0.89µM* | nt | 1.4µM* | 2µM*
O=C(NCCc1ccc(O)c(O)c1)C1COc2ccccc2O1 (stereo not given) | -9% | -2% | ? | 50µM* | 18µM* | 18µM*
Cc1cc(C)nc(N2CCN(C(=O)C3CCN(CC(N)=O)CC3)CC2)n1 | nt | nt | 2% | nt | nt | nt
COCCn1nnnc1C(c1cc2cc(OC)c(OC)cc2[nH]c1=O)N1CCN(c2ccc(O)cc2)CC1 (stereo not given) | ? | 2% | ? | ? | 6.3µM* | 16µM*
CCc1nc(SCC(=O)Nc2ccc([N+](=O)[O-])cc2)n[nH]1 | -7% | -11% | 5% | 13% | nt | nt
O=C(Nc1ccccc1C(=O)Nc1ccccc1C(=O)O)c1ccccc1 | ? | -13% | ? | -4% | nt | nt
CCc1ccccc1N1CSC2=C(C#N)C(c3ccccc3F)CC(=O)N2C1 (stereo not given) | 19µM* | ? | 3.2µM* | 1.1µM* | 1.1µM* | 1.8µM*
O=c1c2cc(N3CCOCC3)ccc2[nH]c(=S)n1Cc1cccc(Cl)c1 | -17% | -21% | 0% | 19% | nt | nt
CCC(=O)/C=C1/Sc2ccccc2N1CC | 27µM* | ? | -28% | 28µM* | ? | 18µM*
CC(=O)N1c2ccc(S(=O)(=O)NCCC(=O)NCc3ccc(Cl)cc3)cc2CC1C (stereo not given) | 6% | 3% | -3% | 16% | nt | nt
O=C(NC(=S)NNC(=O)c1ccccc1[N+](=O)[O-])c1ccc(Br)cc1 | ? | -22% | 3.5µM* | 79µM* | ? | ?
CC(=O)NS(=O)(=O)c1ccc(NC(=O)/C=C/c2ccc(C)o2)cc1 | 21µM* | -17% | 0% | 5µM* | 5µM* | 7.9µM*
O=C(O)c1ccc(NS(=O)(=O)c2ccc3c(c2)C2C=CCC2C(c2ccccc2F)N3)cc1 (stereo not given) | ? | ? | ? | 10µM* | ? | ?
Oc1c(CN2CCOCC2)cc(CN2CCOCC2)c(O)c1CN1CCOCC1 | 1.7µM* | 10µM* | 0% | nt | 1.4µM* | ?
CCN(CC)S(=O)(=O)c1ccc(Cl)c(NC(=O)COC(=O)c2cccn2C)c1 | 7% | -12% | -2% | 3% | nt | nt
CCOc1ccc(CNCc2ccco2)cc1OCC | nt | nt | -6% | nt | nt | nt
O=C(c1ccc2ncsc2c1)N1CCN(c2ccc(O)cc2)CC1 | -19% | 4% | ? | -95% | 11µM* | ?
O=C(CCSCCC(=O)NCc1ccccc1)NCc1ccccc1 | -3% | 2% | 10% | 12% | nt | nt
CC(=O)c1ccc(NC(=O)CSc2nnc(-c3ccco3)c(-c3ccco3)n2)cc1 | 13µM* | 22µM* | ? | 8.9µM* | 28µM* | 32µM*
CC(=O)N/N=C(\C)c1cccc(C(F)(F)F)c1 | 3% | 9% | 2% | 22% | nt | nt
SMILES | PLK1 PBD inh | VDR inh | 12-LOX inh | Sfp inh | TbPYK inh | TbPYK orthogonal
CS(=O)(=O)N1CCN(c2ccc([N+](=O)[O-])cc2C(F)(F)F)CC1 | -16% | ? | 0% | -2% | ? | ?
CCN(CC)c1ccc2nc3ccc(N)cc3[n+](-c3ccccc3)c2c1 | -27% | ? | nt | nt | ? | 8%
Cc1ccc(S(=O)(=O)NNC(=O)C2CCN(S(=O)(=O)c3ccc(C)cc3)CC2)cc1 | -7% | -1% | -6% | 16% | 4% | -3%
CC(=O)N1CCC(N[C@H]2C[C@@H](Cc3cc(CN(C)Cc4ccccc4)on3)C2(C)C)CC1 | nt | nt | 15% | nt | nt | nt
O=C(OCc1cccc(C(F)(F)F)c1)c1ccccc1C(=O)c1ccc(Cl)c([N+](=O)[O-])c1 | nt | nt | 2% | nt | nt | nt
O=C(Cc1ccc(NC(=O)N2CCSc3ncccc32)cc1)NCCc1ccccc1 | nt | 5% | -17% | nt | nt | nt
Oc1cc(O)cc(/C=C/c2ccc(O)c(O)c2)c1 | -13% | -13% | 7.9µM*! | 40µM* | 11µM* | ?
CCCS(=O)(=O)c1cscc1NC(=O)c1c(-c2c(F)cccc2Cl)noc1C | 4% | -4% | 0% | 0% | 13µM* | 14µM*
COC(=O)c1ccc(NC(=O)c2cccc(C)c2)cc1 | 1% | 0% | 0% | 7% | nt | nt
O=C1c2sc3nc4n(c(=O)c3c2CCC1Br)CCCCC4 (stereo not given) | -1% | ? | ? | 20µM* | 4µM* | 5.6µM*
Cc1ccc(C(=O)/C=C/c2ccc(Br)cc2)o1 | 1% | ? | 0% | 12% | nt | nt
CCCCCC#Cc1ccc(-c2ccc(CCCCC)cn2)cc1 | nt | nt | 38% | nt | nt | nt
Cc1ccc(S(=O)(=O)NCc2ccc(C(=O)N(C)CCC#N)cc2)cc1 | -3% | 26% | 1% | 15% | nt | nt
Cc1ccc(S(=O)(=O)N(C(=O)c2ccco2)c2cc3sc(=O)oc3c3ccccc23)cc1 | -7% | 20µM* | 28µM* | 8.9µM* | -29% | ?
OCCCN1CNC(=S)NC1 | 0% | nt | -3% | nt | nt | nt
O=C(O)C1CCc2sc3[nH]c(=S)n(-c4ccccc4)c(=O)c3c21 (stereo not given) | ? | -16% | ? | 25µM* | 2µM* | 3.2µM*
Cc1ccc(-c2cc(C(=O)N3CC(C)CC(C)C3)c3ccccc3n2)o1 (stereo not given) | 24µM* | ? | 35µM* | 22µM* | 25µM* | 35µM*
C=CCN1C(=O)/C(=c2\sc3nc(=O)c(Cc4ccccc4Cl)nn3c2=O)c2ccccc21 | 12µM* | 35µM* | ? | 11µM* | 35µM* | 40µM*
C[C@@H]1O[C@@H](O[C@@H]2[C@@H](O)[C@H](OCCc3ccc(O)c(O)c3)O[C@H](CO)[C@H]2OC(=O)/C=C/c2ccc(O)c(O)c2)[C@H](O)[C@H](O)[C@H]1O | 0% | -14% | -17% | nt | 32µM* | ?
COc1cccc(-c2cc3c(=O)n(CCNC(=O)C(C)Oc4ccccc4)ccn3n2)c1 (stereo not given) | nt | nt | -2% | nt | nt | nt
O=C(NNc1ccnc2cc(Cl)ccc12)C1CCCCC1 | -13% | -19% | ? | 7% | nt | nt
O=C1NC(c2cccs2)Nc2sc3c(c21)CCCC3 (stereo not given) | ? | 0% | ? | 45µM* | -18% | -20%
